The supplement of paper PMC6522484
± gives the standard deviation of the averaged measurements.

Key:
DLD1 [1] = experiment: cell viability (CellTiter-Glo) relative to plate median (fraction of plate median); higher = more viable cells; conditions: 5 µM; treatment time 24 h; reporter: 7TFP
Method in brief: (§1)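 Stable lentiviral TCF/Wnt firefly luciferase reporters (7TFP or TCF4/Wnt) were present in the colorectal cancer cell lines used. These cells received library compounds at a final 5 µM for 24 h, and parallel plates were read for firefly luciferase or CellTiterGlo luminescence. Each well was normalised to the plate median, and the value reported is the mean of two independent replicates.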

HCT116 = experiment: as above; conditions: 5 µM; treatment time 24 h; reporter: TCF4/Wnt
Method in brief: as §1

SW480 [2] = experiment: as above; conditions: 5 µM; treatment time 24 h; reporter: 7TFP
Method in brief: as §1

DLD1 [3] = experiment: TCF/Wnt firefly luciferase reporter signal relative to plate median (fraction of plate median); higher = higher Wnt reporter signal; conditions: 5 µM; treatment time 24 h; reporter: 7TFP
Method in brief: as §1

SW480 [4] = experiment: as above; conditions: 5 µM; treatment time 24 h; reporter: 7TFP
Method in brief: as §1

Compound | cell viability (DLD1 [1]) | cell viability (HCT116) | cell viability (SW480 [2]) | TCF/Wnt firefly luciferase reporter signal (DLD1 [3]) | TCF/Wnt firefly luciferase reporter signal (SW480 [4])
NS(=O)(=O)c1ccc(S(=O)(=O)Nc2cccc3c(Cl)c[nH]c23)cc1 [indisulam] | 1.04 ± 0.028 | 0.747 ± 0.07 | 0.926 ± 0.0028 | 1.17 ± 0.014 | 1.1 ± 0.15
Cc1cc(/C=C/c2ccc3cc(N(C)C)ccc3[n+]2C)c(C)n1-c1ccccc1 | 0.899 ± 0.057 | 0.592 ± 0.17 | 0.852 ± 0.08 | 0.774 ± 0.1 | 0.588 ± 0.085
COc1ccc(-c2cc(C(F)F)nn2-c2ccc(S(N)(=O)=O)cc2)cc1F | 0.869 ± 0.086 | 1.01 ± 0.014 | 1.04 ± 0.057 | 0.983 ± 0.025 | 0.995 ± 0.078
CNS(=O)(=O)c1ccc(NC(=O)c2ccccc2C(=O)O)cc1 | 1.03 ± 0.098 | 1.04 ± 0.042 | 1.04 ± 0.072 | 0.967 ± 0.013 | 1.085 ± 0.0071
O[C@H]1[C@H](O)[C@@H](O)[C@H](O)[C@@H](O)[C@H]1O | 0.938 ± 0.03 | 0.922 ± 0.097 | 0.931 ± 0.0057 | 1.12 ± 0.042 | 1.07 ± 0.035
COC(=O)CC[C@@H](C)[C@H]1CC[C@H]2[C@@H]3[C@H](O)C[C@@H]4C[C@H](O)CC[C@]4(C)[C@H]3C[C@H](O)[C@]12C | 0.98 ± 0.0099 | 1.06 | 1.005 ± 0.0071 | 1.21 ± 0.014 | 1.09 ± 0.092
Cc1onc(-c2c(Cl)cccc2Cl)c1C(=O)N[C@@H]1C(=O)N2[C@@H]1SC(C)(C)[C@@H]2C(=O)O | 0.935 ± 0.027 | 1.05 ± 0.073 | 0.972 ± 0.036 | 1 ± 0.042 | 1.15 ± 0.16
CC(=O)O[C@H]1C[C@@H](OC(C)=O)C(C)(C)C2C[C@@H](O)[C@]3(C)C(CC[C@@]4(C)[C@H](c5ccoc5)OC(=O)[C@H]5O[C@]543)[C@]21C (stereo not given in full) | 1.04 ± 0.042 | 1.06 ± 0.014 | 1.01 ± 0.073 | 0.977 ± 0.033 | 1.02 ± 0.061
O=C(O[C@@H]1Cc2c(O)cc(O)cc2O[C@@H]1c1cc(O)c(=O)c2c(O)c(O)cc([C@H]3Oc4cc(O)cc(O)c4C[C@H]3OC(=O)c3cc(O)c(O)c(O)c3)c2c1)c1cc(O)c(O)c(O)c1 | 0.996 ± 0.035 | 0.9235 ± 0.0064 | 1.045 ± 0.0071 | 0.903 ± 0.041 | 1.04
O=NN(CCCl)C(=O)NCCCl | 1.05 ± 0.014 | 1.06 ± 0.05 | 1.04 | 1.19 ± 0.021 | 1.045 ± 0.0071
CN(C)CCOC(=O)COc1ccc(Cl)cc1 | 0.979 ± 0.0085 | 0.991 ± 0.083 | 0.956 ± 0.052 | 1.21 ± 0.14 | 1.14 ± 0.05
Nc1ccc(S(N)(=O)=O)cc1 | 1.04 ± 0.081 | 0.975 ± 0.031 | 1.065 ± 0.0071 | 1.04 | 1.02 ± 0.073
CC(=O)CC(c1ccccc1)c1c(O)c2ccccc2oc1=O (stereo not given) | 1.02 ± 0.056 | 1.14 ± 0.078 | 0.989 ± 0.073 | 0.935 ± 0.062 | 1.12 ± 0.028
CCCCNC(=O)NS(=O)(=O)c1ccc(C)cc1 | 0.85 ± 0.14 | 0.982 ± 0.054 | 0.987 ± 0.033 | 0.931 ± 0.097 | 1.005 ± 0.0071
CC1(C)CC[C@]2(C(=O)O)CC[C@]3(C)C(=CC[C@@H]4[C@@]5(C)CC[C@H](O)C(C)(C)[C@@H]5[C@H](O)C[C@]43C)[C@@H]2C1 | 0.946 ± 0.076 | 0.955 ± 0.092 | 0.992 ± 0.026 | 0.952 ± 0.018 | 1.04 ± 0.057
O=C(O)CCCC[C@@H]1CCSS1 (racemic) | 1.06 ± 0.071 | 1.01 | 0.986 ± 0.035 | 0.856 ± 0.032 | 0.96 ± 0.023
c1ccc([C@H]2CN3CCSC3=N2)cc1 | 1.01 | 0.943 ± 0.11 | 1.02 ± 0.048 | 0.943 ± 0.043 | 0.947 ± 0.066
C#C[C@]1(O)CC[C@H]2[C@@H]3CCC4=CCCC[C@@H]4[C@H]3CC[C@@]21C | 1 ± 0.094 | 1.04 ± 0.021 | 0.97 ± 0.0085 | 1.02 ± 0.033 | 0.905 ± 0.042
CN(C)CCOC(c1ccccc1)c1ccccc1 | 1.04 ± 0.028 | 1.06 ± 0.092 | 0.955 ± 0.013 | 1.2 | 1.19 ± 0.085
CC(C)NCC(O)COc1ccc(COCCOC(C)C)cc1 (stereo not given) | 0.948 ± 0.017 | 0.99 ± 0.0057 | 0.933 ± 0.0028 | 1.03 ± 0.042 | 0.964 ± 0.066
CC1(C)C(=O)[C@H]2C[C@]3(O)C4=CC(=O)O[C@@H](c5ccoc5)[C@@]4(C)CCC3[C@](C)(C2=O)[C@H]1CC(=O)O (stereo not given in full) | 1.085 ± 0.0071 | 1.1 ± 0.064 | 1.05 ± 0.028 | 1.11 ± 0.099 | 0.972 ± 0.083
CC(C)NCC(O)COc1cccc2ccccc12 (stereo not given) | 0.927 ± 0.16 | 0.997 ± 0.047 | 1.03 ± 0.044 | 1.01 ± 0.044 | 0.9935 ± 0.0092
O=C(O)CCNC(=O)c1ccccc1 | 1.04 ± 0.035 | 1.035 ± 0.0071 | 1 ± 0.026 | 0.972 ± 0.0099 | 1.005 ± 0.0071
Nc1nnc(-c2cccc(Cl)c2Cl)c(N)n1 | 1.05 ± 0.05 | 1.04 ± 0.069 | 0.975 ± 0.05 | 0.923 ± 0.018 | 0.985 ± 0.036
O=C(O)c1cc(=O)c2ccccc2o1 | 0.859 ± 0.082 | 0.961 ± 0.11 | 0.987 ± 0.014 | 0.909 ± 0.12 | 0.993 ± 0.011
O=C1OC(=O)[C@H]2[C@@H]1[C@@H]1CC[C@H]2O1 | 0.9975 ± 0.0035 | 0.867 ± 0.079 | 0.949 ± 0.0085 | 1.06 ± 0.13 | 0.892 ± 0.02
COc1ccc2c(c1OC)C(=O)O[C@@H]2[C@H]1c2c(cc3c(c2OC)OCO3)CCN1C | 0.9895 ± 0.0092 | 0.879 ± 0.0099 | 0.995 ± 0.0014 | 0.973 ± 0.17 | 0.945 ± 0.15
O=C(O)CCc1nc(-c2ccccc2)c(-c2ccccc2)o1 | 0.846 ± 0.15 | 0.999 ± 0.13 | 0.963 ± 0.02 | 0.915 ± 0.03 | 0.952 ± 0.032
CN(C)CCCN1c2ccccc2CCc2ccccc21 | 1.05 ± 0.1 | 0.989 ± 0.1 | 1.015 ± 0.0071 | 0.881 ± 0.012 | 0.913 ± 0.024
